The list is not random: actives were taken first. Their share in the collection is about 3.2%.
Ub-GFP proteasome = Ubiquitin-GFP Assay | Ubiquitin-GFP reporter cells, proteasome inhibition, GFP fluorescence; response scale: untreated = 0%, 10 µM MG-132 = 100% | Potency, µM (top dose mostly 45.9 µM), usual class: activators | 67,000 tested, under 10 active | AID 526, 2006; active means well fitted activation curve with a large enough effect, not every such curve was filed as active; inconclusive means small, poorly fitted or top-dose-only effect, or another doubt; inactive means no such curve, though single readings can be large or run the other way
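Proteasome blockade was scored as a rise in GFP-expressing U2OS cells carrying a ubiquitin(G76V)-GFP construct, imaged after 4 hr compound treatment at 37 °C across a 46 uM–2.9 nM series.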
HBB splicing = qHTS Assay for Modulators of Hemoglobin Beta Chain Splicing | Potency, µM (top dose mostly 46.1 µM), most hits filed as activators | AID 925, 2007 | HBB splicing reporter cell assay, activation; EGFP reporter with mutant IVS2-654 intron; response scale: normalised to 500 nM splice-correcting PNA | 65,000 tested, 0.06% active
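Compounds were applied for 2 days to HeLa EGFP-654 cells, 500/well in Optimem with 2% FCS. The reporter's EGFP is disrupted by mis-splicing of beta-globin intron IVS2-654. Readout: summed well GFP fluorescence from 488 nm laser scanning; reference was 500 nM antisense […] 654 PNA.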
ALOX15 inhib = qHTS Assay for Inhibitors of 15-hLO (15-human lipoxygenase) | Polyunsaturated fatty acid lipoxygenase ALOX15 (Homo sapiens), P16050 | purified 15hLO-1, xylenol orange hydroperoxide absorbance | Potency, µM (titrated, usually from 57.1 µM), most hits filed as inhibitors | 74,000 tested, 1.4% active; further: nearly all actives have a fitted effect of over 55% in size
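Quantitative HTS in 25 mM Hepes pH 7.5 containing 0.01% Triton X-100: human 15hLO-1 at 40 nM, arachidonic acid at 50 uM, 6 min turnover. Product quantified via ferrous oxidation/xylenol orange, 573:405 nm absorbance ratio.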
Pol III holo inh = qHTS Assay for Inhibitors of DNA Polymerase III Holoenzyme System | reconstituted DNA polymerase III holoenzyme replication, biochemical | Potency, µM (top dose mostly 57.1 µM) | 71,000 tested, 0.25% active | AID 603, 2007
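Reconstituted *E. coli* holoenzyme (0.35 nM Pol III, 1 nM beta, 154 nM SSB, 2 nM primase) was preincubated with compound for 15 min at RT. Synthesis on 1.4 nM ssM13Gori ran 35 min, then was stopped with PicoGreen/EDTA and read as dsDNA fluorescence.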
Tau fil binding = qHTS Assay for Tau Filament Binding. Microtubule-associated protein tau (Homo sapiens), P10636. recombinant tau filaments, thioflavin S fluorescence, 15 h; filaments grown with octadecylsulfate alongside compound. Potency, µM (highest dose often 57.1 µM). 71,000 tested, 2% active. AID 596, 2007;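 further: actives lower thioflavin S fluorescence by blocking filaments or displacing dye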
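Recombinant tau protein (human, 1 uM final) plus 30 uM ODS in HEPES pH 7.4 with NaCl, DTT and thioflavine S. Compound present from the start; fluorescence at 510 nm after 15 h, 37 C.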
GFP derepression = qHTS Assay for Epigenetic Modulators | 68,000 tested, 0.09% active | mouse C127i GFP locus derepression, cytometry, 30 h | Potency, µM (highest dose often 46.1 µM)
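Read-out is the number of GFP-positive cells, scored as fluorescent objects 20 to 120 um wide, reflecting derepression of a silenced CMV-GFP reporter in murine C127i cells after 30 h compound exposure at 37 C.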
Large screens that a line does not name were inactive; ! = not confirmed by another sample. Unless noted, the call rests on the fitted dose curve; in most records, active means well fitted curve in the direction sought with a large enough effect; inconclusive means small, poorly fitted or top-dose-only effect, or another doubt; inactive means no such curve, though single readings can be large; an effect the other way counts as inactive or inconclusive.

Cc1cccc(OCC(=O)Nc2ccc(N3CCCC3)cc2)c1C	ALOX15 inhib inconclusive, Tau fil binding inconclusive
NC1=N[C@H](c2ccc(Cl)cc2)N(c2ccc(S(=O)(=O)Nc3ncccn3)cc2)C(N)=N1	none
O=C(c1cc2nc3c(c(C(F)(F)F)n2n1)CCc1ccccc1-3)N1CCN2CCCC2C1 (stereo unspecified)	Tau fil binding 13µM
OCCN1CCN(CCCN2c3ccccc3Sc3ccc(Cl)cc32)CC1	none
COc1cccc(-c2nccc(NCc3ccccc3)n2)c1	ALOX15 inhib 13µM
OC[C@H](S)CS	GFP derepression 3.2µM
CCOC(=O)COc1cccc2c(=O)n(CC(=O)N3CCc4ccccc43)ccc12	Tau fil binding 16µM (no result: GFP derepression)
CN1CCN(c2ccc(NC(=O)COc3ccccc3Cl)cc2)CC1	Tau fil binding 16µM
Nc1nc(NCCc2ccc(O)cc2)nc2nc(-c3ccco3)nn12	Tau fil binding 32µM (no result: HBB splicing)
Cn1c(=O)c2c(nc(CN3CCN(Cc4ccccc4)CC3)n2Cc2ccccc2)n(C)c1=O	ALOX15 inhib 20µM, Tau fil binding inconclusive (no result: GFP derepression)
CC[C@H]1CN(C)[C@H]2Cc3c([nH]c4ccccc34)C(=O)C[C@H]1[C@H]2C(=O)OC	none
CCc1c(C)sc(NC(=O)c2cc(C)no2)c1C#N	none
Cc1ccc(N(CC(=O)NC2CCCC2)C(=O)CCCC(=O)Nc2ccccn2)cc1C	none (no result: HBB splicing)
C=CC(=O)OCCCC	none (no result: Ub-GFP proteasome, GFP derepression)
CC1CCCCN1CCCNC(=O)c1ccc(Cc2nc3ccccc3[nH]2)cc1 (stereo unspecified)	none (no result: Ub-GFP proteasome, HBB splicing, Pol III holo inh, Tau fil binding, GFP derepression)
COc1ccc(N2CCN(c3nc(=S)n(-c4ccccc4)c(C)c3C(C)=O)CC2)cc1	ALOX15 inhib 16µM, Tau fil binding 5µM
N#CCCSC(=S)[C@H]1CCCC1=N	none
O=C(O)C(NS(=O)(=O)c1cccc2cccnc12)c1ccccc1 (stereo unspecified)	none (no result: GFP derepression)
CCCCNC(=O)c1cc2c(=O)n3cccc(C)c3nc2n(Cc2ccccc2)c1=N	Tau fil binding 0.2µM
CCN(CC)c1ccc(NS(=O)(=O)c2ccc3c(c2)oc(=O)n3C)c(C)c1	ALOX15 inhib 20µM
O=S(=O)(c1cccc2nsnc12)N1CCCC1	none (no result: Ub-GFP proteasome)
CCOC(=O)Cn1cc(C(=O)c2ccco2)c2ccccc21	none (no result: HBB splicing)
CCN1C(=O)/C(=C2\C=Cc3ccccc3N2CC)OC1=S	Tau fil binding 1µM
Cc1nc(N=Nc2cc(S(=O)(=O)O)c3cc([N+](=O)[O-])cc(S(=O)(=O)O)c3c2)c(COP(=O)(O)O)c(C=O)c1O	ALOX15 inhib 10µM!, Pol III holo inh 32µM, Tau fil binding inconclusive
Cc1ccc(-c2cc(-c3ccccc3)c(C#N)c(N)n2)o1	ALOX15 inhib inconclusive, Tau fil binding 3.2µM (no result: HBB splicing)
O=C(C1CCN(S(=O)(=O)c2cccc3nsnc23)CC1)N1CC=C(c2ccccc2)CC1	ALOX15 inhib inconclusive, Tau fil binding 20µM
CCNC(=O)c1cc2c(=O)n3cccc(C)c3nc2n(CCc2ccccc2)c1=N	none (no result: Ub-GFP proteasome, HBB splicing, ALOX15 inhib, Pol III holo inh, Tau fil binding)
Cc1cccc(NS(=O)(=O)c2ccc(Cl)c(C(=O)O)c2)c1	none (no result: Ub-GFP proteasome, HBB splicing, Pol III holo inh, Tau fil binding, GFP derepression)
O=C(O)C1CC(=O)N(CCC23CC4CC(CC(C4)C2)C3)C(=Nc2ccccc2)S1 (stereo unspecified)	none (no result: Ub-GFP proteasome, HBB splicing, Pol III holo inh, Tau fil binding, GFP derepression)
O=C(O)c1ccccc1NS(=O)(=O)c1ccc(F)c(Cl)c1	none (no result: Ub-GFP proteasome, HBB splicing, Pol III holo inh, Tau fil binding, GFP derepression)
COc1ccc(-c2cc(C(=O)N/N=C/c3ccc(OC)c(OC)c3)[nH]n2)cc1	none (no result: Ub-GFP proteasome, HBB splicing, Pol III holo inh, Tau fil binding, GFP derepression)
O=C(CCc1nc2ccccc2[nH]1)Nc1ccc2c(c1)OCO2	Tau fil binding 13µM
Cn1c(=O)c2c(nc(CN3CCC(C(N)=O)CC3)n2Cc2c(F)cccc2Cl)n(C)c1=O	none (no result: Ub-GFP proteasome)
O=C(O)c1cc(O)c2c(c1)[C@H]([C@H]1c3cc(C(=O)O)cc(O)c3C(=O)c3c(O[C@@H]4OC(CO)C(O)C(O)C4O)cccc31)c1cccc(O[C@@H]3OC(CO)C(O)C(O)C3O)c1C2=O (stereo partly specified)	ALOX15 inhib 13µM (no result: Ub-GFP proteasome, HBB splicing, Pol III holo inh, Tau fil binding, GFP derepression)
CCCCCCCNS(=O)(=O)c1cccc2c(Cl)cccc12	Tau fil binding 40µM (no result: HBB splicing)
CCC(C)n1cnc2c(c1=O)c1nc3ccccc3nc1n2Cc1ccccc1OC (stereo unspecified)	Tau fil binding 4µM

Bioassay records from PubChem BioAssay.
